Compounds with a hit are over-represented: about 2% of the library has one in this group of screens.
FUS yeast rescue: suppressors of FUS proteinopathy in yeast. S. cerevisiae FUS-expressing, growth rescue, OD600, 24 h. Potency, µM (titrated, usually from 76.6 µM), actives largely listed as activators. hit rate 0.24% among 390,000. AID 1347120;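 also: plate controls were DMSO vehicle for no effect and reference control for full effect; nearly all actives have a fitted effect of over 55% in size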
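Restored growth of FUS-toxic S. cerevisiae, read as 600 nm absorbance after 24 h at 30C in galactose medium (starting OD 0.005). Controls CP55940 and DMSO.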
aSyn rescue: inhibitors of alpha-synuclein toxicity in yeast | Yeast expressing alpha-synuclein, growth rescue, BacTiter-Glo, 24 h | AID 652106 | Potency, µM (top dose mostly 46.1 µM), without a hit: at the top dose growth rescue (activation), usual class: activators | hit rate 0.14% among 370,000; also: % of control where 0% means no effect; nearly all actives have a fitted effect of over 65% in size
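Rescue of yeast growth: cells expressing toxic alpha-synuclein, induced in galactose at OD600 0.02, incubated with compound 24 h at 30 C. ATP luminescence quantified growth; inhibitors of toxicity appear as activators.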
Abeta yeast res: restores growth of yeast expressing A-beta42 peptide. yeast expressing A-beta42, growth rescue, OD600, 48 h; response scale: 0% DMSO, 100% iron-clioquinol control. Potency, µM (titrated, usually from 46.1 µM), hits mostly activators. hit rate 0.063% among 410,000; also: nearly all actives have a fitted effect of over 55% in size
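Yeast A-beta toxicity model in growth medium with pinned compounds, 48 h at 30 C; growth read as absorbance at 600 nm. Normalized to FeCl3/clioquinol equimolar mix (positive) and DMSO (negative).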
GRP78 ERSR act: ER stress response induction in glioma; hit rate 0.02% among 420,000; U87-MG GRP78 promoter luciferase reporter, 16 h; Potency, µM, for inactives: top-dose activation, usual class: activators; also: series mostly up to about 76 µM; % of control where 0% means no effect; nearly all actives have a fitted effect of over 35% in size
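Stably transfected U87-MG glioma cells carrying a GRP78-based luciferase sensor; 16 h compound incubation. Luminescence end-point read 10 min after Bright-Glo addition at room temperature.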
MBNL1 CUG block: blocks human MBNL1 binding to CUG repeat RNA. Q9NR56. Potency, µM (doses to about 57.5 µM), without a hit: top-dose activity change, negative = inhibition, usual class: inhibitors. TR-FRET MBNL1-His/biotin-(CUG)12 binding, 665/545 ratio. hit rate 0.036% among 280,000; active = well fitted inhibition curve with a large enough effect in the signal ratio, with a control signal flat, not every such curve was filed as active; inconclusive = small, poorly fitted or top-dose-only effect, or effect the other way, or a change in a side signal; inactive = no such curve, though single readings can be large or run the other way; the % refers to the signal ratio; also: % is scaled to controls: 0 for no effect and ±100 for the full control effect
Target sequence (Q9NR56 whole entry, looked up): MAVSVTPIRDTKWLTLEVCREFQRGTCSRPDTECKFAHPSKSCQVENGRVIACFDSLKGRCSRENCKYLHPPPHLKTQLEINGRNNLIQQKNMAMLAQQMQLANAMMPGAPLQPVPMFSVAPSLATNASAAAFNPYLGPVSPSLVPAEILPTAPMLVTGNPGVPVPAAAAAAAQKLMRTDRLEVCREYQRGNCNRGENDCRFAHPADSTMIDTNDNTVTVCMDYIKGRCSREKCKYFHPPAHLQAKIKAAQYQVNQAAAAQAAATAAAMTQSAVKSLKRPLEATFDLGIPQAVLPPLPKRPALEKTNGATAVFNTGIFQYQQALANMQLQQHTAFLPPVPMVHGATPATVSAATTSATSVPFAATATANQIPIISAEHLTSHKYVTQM
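Inhibition of protein-RNA binding appears as loss of TR-FRET between terbium anti-His antibody on MBNL1-His and streptavidin-XL665 on biotin-(CUG)12. Activity is normalized to buffer-only and uninhibited-complex controls.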
TDP-43 yeast inh: TDP-43 toxicity inhibition in yeast | Potency, µM (top dose mostly 46.1 µM), without a hit: top-dose growth rescue (activation), most hits filed as activators | hit rate 1.8% among 410,000 | TDP-43 expressing yeast growth rescue, BacTiter-Glo, 24 h | AID 652104; also: % of control where 0% means no effect; nearly all actives have a fitted effect of over 50% in size
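Yeast expressing TDP-43 (pregrown in raffinose, seeded at OD600=0.02 in galactose medium) exposed to compounds 24 hr at 30 deg C. Growth read by BacTiter-Glo luminescence; rescue of toxicity appears as increased signal.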
Numbers without * were called inactive; i = inactive; ? = inconclusive; · = no result given; [ ] = remark or other dose. Unless noted, calls follow the shape of the dose curve; as a rule, active = well fitted curve in the direction sought with a large enough effect; inconclusive = small, poorly fitted or top-dose-only effect, or another doubt; inactive = no such curve, though single readings can be large; an effect the other way counts as inactive or inconclusive. Potency is read from the fitted curve at half-maximal effect.

SMILES	FUS yeast rescue	aSyn rescue	Abeta yeast res	GRP78 ERSR act	MBNL1 CUG block	TDP-43 yeast inh
CN(C)c1ccc(CNC(=O)c2cc3cc(S(=O)(=O)N4CCCCC4)ccc3n2C)cc1	8.9µM*	·	i	-2%	·	-2%
COC(=O)C1CCN(Cc2ccc3c(c2)CN(C(=O)c2cc(C)nc(C)n2)CCO3)CC1	·	·	·	-4%	·	·
CCSc1nnc(NC(=O)c2ccccc2C)s1	i	-9%	i	-7%	?	11µM*
O=C(NCCO)c1cn(C2CCCN(Cc3cccc(C(F)(F)F)c3)C2)nn1 (configuration not stated)	·	·	·	-5%	·	·
c1cncc(-c2nc(-c3cccs3)cs2)c1	i	2%	i	-3%	?	10%
Nn1cnc2scc(-c3ccc(Cl)cc3)c2c1=O	i	3%	i	-1%	2%	?
CC(=O)C1(C(=O)NCc2ccccc2)CC(c2ccccc2C(F)(F)F)=NO1 (configuration not stated)	i	·	·	·	·	·
O=C(Cn1nc(-c2ccccc2)ccc1=O)Nc1ccc(N2CCN(C(=O)c3cccs3)CC2)cc1	8.9µM*	-4%	i	-3%	24%	4%
C=C(c1ccc2ccccc2n1)c1cccs1	·	·	·	0%	·	·
COc1ccccc1C(=O)Oc1c(Sc2ccccc2)c(C)nn1-c1ccccc1	i	·	i	-6%	·	21%
Cc1cc(=O)c(C(=O)NCCCc2ccncc2)c2n1-c1ccccc1SC(c1cccs1)C2 (configuration not stated)	·	·	·	-4%	·	·
CCOC(=O)N1CCC(N(CCN(C)C)C(=S)Nc2ccc(Oc3ccccc3)cc2)CC1	i	20µM*	i	-8%	-7%	20%
Cc1cnc(C(=O)OC(C(=O)Nc2cc(C(F)(F)F)ccc2Cl)c2ccccc2)cn1 (configuration not stated)	i	2%	?	-3%	-3%	18µM*
O=C(c1n[nH]c2c1CCCC2)N1CCOc2ccc(C(O)C3CCCCC3)cc2C1 (configuration not stated)	·	·	·	-4%	·	·
COc1ccc(S(=O)(=O)Nc2ccc3oc(C)c(C(=O)O)c3c2)cc1	i	4%	?	-2%	-7%	3%
CCOC(=O)[C@]12CCCC=C1N(Cc1ccc(Cl)cc1Cl)C(=O)[C@H](CC(=O)N1CCCC1)C2	i	1%	i	·	·	11%
Cc1ccc(N2C(=O)[C@@H]3CSC(c4ccc(Cl)cc4)N3C2=O)cc1 (some centres not stated)	i	·	i	0%	·	25µM*
OCCN(CCO)c1nc2ccccc2[nH]1	i	3%	i	-4%	0%	0%
COc1ccccc1N1CCN(C(=O)C2CC2)CC1	i	-1%	i	-4%	·	4%
C[C@@]12CC[C@@H]3c4ccc(O)cc4CC[C@H]3[C@H]1CC[C@H]2O	·	·	·	-1%	·	·
O=C1NCCc2c1[nH]c1ccccc21	i	-1%	i	-1%	?	28%
N#Cc1c(-c2ccc3c(c2)OCO3)csc1N	i	1%	i	5%	4%	16µM*
C#CCOCCOCCOCCNc1nc(N2CCN(C(=O)CCCCCCCCCCNC(=O)[C@H](CCCCN)n3cc(CCO)nn3)CC2)nc(N2CCN(C(=O)CCCCCCCCCCNC(=O)[C@@H]([C@H](C)O)n3cc(C)nn3)CC2)n1	?	-8%	i	-2%	·	-1%
CCN(Cc1ccccc1)c1ncnc2c1cnn2-c1ccc(F)cc1	i	·	i	4%	·	25µM*
O=C(COC(=O)C1CCN(c2ccc(C(F)(F)F)cn2)CC1)NCc1ccccc1	i	0%	i	-1%	·	22µM*
SMILES	FUS yeast rescue	aSyn rescue	Abeta yeast res	GRP78 ERSR act	MBNL1 CUG block	TDP-43 yeast inh
COc1ccccc1CNC(=O)COc1ccc(Br)c(C)c1	i	15%	i	1%	0%	18µM*
FC(F)(F)c1cccc(N2CCN(c3nc4ccccc4n4cnnc34)CC2)c1	i	·	i	2%	·	22µM*
COc1cccc(C(=O)OCC(=O)Nc2ccccc2N2CCOCC2)c1	i	0%	i	1%	-1%	?
FC(F)(F)c1nc(Sc2ncccc2C(F)(F)F)n[nH]1	i	-12%	i	4%	·	13µM*
CCN1CCN(C(=O)c2ccc3c(c2)N(Cc2ccc(Cl)cc2)C(=O)c2ccccc2S3(=O)=O)CC1	i	·	i	-2%	·	11%
C#CCOCCOCCOCCNc1nc(N2CCN(C(=O)CCCCCCCCCCNC(=O)[C@H](CCC(=O)O)n3cc(CCCCCN)nn3)CC2)nc(N2CCN(C(=O)CCCCCCCCCCNC(=O)[C@@H]([C@H](C)O)n3cc(C)nn3)CC2)n1	13µM*	-10%	i	-2%	·	-16%
COC(=O)[C@]1(Cc2ccccc2)N[C@H](c2ccc(-c3ccccc3)cc2)[C@@H]2C(=O)N(C)C(=O)[C@@H]21	i	6%	i	-8%	·	11%
NS(=O)(=O)c1ccc(CCNC(=O)C2CCN(S(=O)(=O)c3cnc[nH]3)CC2)cc1	25µM*	-14%	i	-1%	-8%	-18%
O=C(COC(=O)c1ccc2c(c1[N+](=O)[O-])C(=O)c1ccccc1C2=O)NC1CC1	i	-46%	i	11%	?	3.5µM*
CN1/C(=C\C(=O)c2cncc(Br)c2)C(C)(C)c2ccccc21	i	13%	i	-2%	21%	13µM*
Nc1nccc(-c2cccs2)n1	i	-12%	i	-5%	14%	12%
CCSc1nc(C)cc(C)c1S(=O)(=O)c1ccccc1C	i	-12%	i	-1%	-2%	21%
CC1=CC2=NC(=O)/C(=C\c3cccn3CCOc3ccccc3C)C(=N)N2O1	?	12%	?	1%	7%	20µM*
COCc1cc(N2CCOCC2)nc(SCc2ccc(Cl)cc2)n1	i	15%	10µM*	-4%	-3%	-12%[0.397 µM]
COc1ccc(-c2nc3c4ccccc4ccn3c2Cc2ccccc2C(F)(F)F)cc1OC	?	17%	i	0%	·	20µM*
CC(=O)c1ccc(F)c(-c2cc(C)cc3c2OC(CNC(=O)C(C)n2nc(C)cc2C)C3)c1 (configuration not stated)	·	·	·	-1%	·	·
COc1c(C(C)(C)C)cc(S(=O)(=O)N2c3ccccc3C[C@H]2C)cc1C(C)(C)C	i	·	·	·	·	·
Cn1c2nc3ccccc3c-2nc2ccccc21	i	16µM*	i	2%	·	20%
CCCCc1ccc(NC(=O)N[C@@H](C)C(=O)O)cc1	i	-8%	i	-1%	0%	1%
